In the library only some 2.8% were active in any assay of this set; here they are far more common.
IP6K1 inhibitor – IP6K1 kinase inhibition | Q92551 | IP6K1 kinase, ADP-Glo luminescence, 2 h; active compounds read low | activity change, % (series mostly up to about 58 µM) | 140,000 tested, 0.81% active | AID 1645851; in the data active = activity change below about -25%; also: % is scaled to controls: 0 for no effect and ±100 for the full control effect
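ADP-Glo luminescence measures ADP made by human IP6K1 during a 2 h RT reaction with ATP/IP6 (mix at 1.3 mM/130 uM); top library doses 57.5 and 19.1 uM final.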
KDM5B inh – blocks human KDM5B histone demethylase activity. 220,000 tested, 2.6% active. Potency, µM (doses to about 57.7 µM), hits mostly inhibitors. KDM5B demethylase, FDH-coupled NADH fluorescence (FDH is formaldehyde dehydrogenase); also: potency is read from the fitted curve at half-maximal effect; 0% is about no effect; nearly all actives have a fitted effect of over 70% in size
Target sequence (Q9UGL1 whole entry, looked up): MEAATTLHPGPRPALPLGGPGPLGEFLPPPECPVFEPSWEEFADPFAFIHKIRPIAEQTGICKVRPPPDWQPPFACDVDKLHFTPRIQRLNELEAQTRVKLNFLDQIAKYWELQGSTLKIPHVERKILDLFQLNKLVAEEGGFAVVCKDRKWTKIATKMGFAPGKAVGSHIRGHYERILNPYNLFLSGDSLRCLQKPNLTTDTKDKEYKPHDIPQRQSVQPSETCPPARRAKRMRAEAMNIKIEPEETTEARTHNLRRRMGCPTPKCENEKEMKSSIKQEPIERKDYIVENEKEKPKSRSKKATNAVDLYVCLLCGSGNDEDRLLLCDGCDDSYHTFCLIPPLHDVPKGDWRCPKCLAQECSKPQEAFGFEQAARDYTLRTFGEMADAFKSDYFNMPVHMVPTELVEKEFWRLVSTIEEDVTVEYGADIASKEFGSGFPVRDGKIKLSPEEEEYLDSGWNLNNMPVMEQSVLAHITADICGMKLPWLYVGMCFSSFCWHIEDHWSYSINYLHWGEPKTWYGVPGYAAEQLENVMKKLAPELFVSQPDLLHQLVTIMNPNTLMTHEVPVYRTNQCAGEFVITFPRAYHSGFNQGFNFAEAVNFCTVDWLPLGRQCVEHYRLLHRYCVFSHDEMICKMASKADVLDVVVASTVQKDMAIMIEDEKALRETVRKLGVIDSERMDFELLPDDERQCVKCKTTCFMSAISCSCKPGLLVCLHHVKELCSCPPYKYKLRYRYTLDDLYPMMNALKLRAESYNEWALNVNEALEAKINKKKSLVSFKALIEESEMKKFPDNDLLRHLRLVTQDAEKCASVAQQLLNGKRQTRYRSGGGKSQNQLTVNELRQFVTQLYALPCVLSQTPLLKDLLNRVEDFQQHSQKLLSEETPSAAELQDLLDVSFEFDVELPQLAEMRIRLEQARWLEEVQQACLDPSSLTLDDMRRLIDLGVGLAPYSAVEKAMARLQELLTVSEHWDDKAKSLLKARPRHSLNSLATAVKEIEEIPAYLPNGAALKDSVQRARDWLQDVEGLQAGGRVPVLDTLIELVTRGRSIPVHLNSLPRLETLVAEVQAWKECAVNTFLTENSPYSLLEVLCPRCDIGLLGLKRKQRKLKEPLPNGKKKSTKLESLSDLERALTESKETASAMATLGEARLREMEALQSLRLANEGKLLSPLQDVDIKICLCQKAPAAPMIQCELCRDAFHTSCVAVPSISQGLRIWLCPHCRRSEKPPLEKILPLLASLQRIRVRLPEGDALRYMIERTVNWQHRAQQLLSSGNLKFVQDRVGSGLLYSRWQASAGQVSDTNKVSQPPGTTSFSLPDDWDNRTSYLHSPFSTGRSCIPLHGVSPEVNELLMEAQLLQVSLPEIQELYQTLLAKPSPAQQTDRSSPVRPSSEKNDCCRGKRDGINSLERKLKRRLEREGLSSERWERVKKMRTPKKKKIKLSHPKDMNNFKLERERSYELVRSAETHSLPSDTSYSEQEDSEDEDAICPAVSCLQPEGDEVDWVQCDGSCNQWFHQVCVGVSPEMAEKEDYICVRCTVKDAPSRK
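Coupled FDH/NAD⁺ fluorescence readout. KDM5BΔAP 200 nM final; compound titration, 10 min RT preincubation; substrate mix 12.5 µM H3K4me3, 25 µM 2-OG, 50 µM Fe(II), 100 µM ascorbate, 0.25 mM NAD⁺, 0.25 U/mL FDH; ΔRFU over 30 min.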
* marks the source's active call; other numbers are inactive results; i = inactive; ? = inconclusive; nt = no result shown.

SMILES	IP6K1 inhibitor	KDM5B inh
Cc1nn(-c2ncccn2)c2c1C(c1cccc(OCC(C)C)c1)CC(=O)N2 (stereo not drawn)	nt	i
O=C(c1ccc(Cl)nc1)N1CCC(C(=O)N2CCC(c3ccccc3)CC2)CC1	21.2	nt
Cc1cccc(OCCN(C)C(=O)c2cc(=O)c3ccccc3o2)c1	nt	i
COc1ccc(OCCn2cc(C(C)=O)c3ccccc32)cc1	nt	i
CNC(=O)c1ccc2c(c1)NC(C)(COc1ccccc1)CO2 (stereo not drawn)	-7.4	31.6µM*
CC(NC(=O)C1(c2ccc(NS(C)(=O)=O)cc2)CCCCC1)c1ccccc1 (stereo not drawn)	8.0	i
Cc1ccccc1C(=O)NCCNC(=O)c1cccc(-c2ccsc2)c1	-0.3	nt
CN1CCC(N[C@H]2[C@H](O)[C@H](O)C[C@@H]2c2ccc(N3CCOCC3)nc2)CC1	1.5	31.6µM*
COc1cc(/C=C(/C#N)C(=O)c2c[nH]c3cc(F)ccc23)cc(OC)c1	nt	i
COc1ccc(C(=O)N2CCCN(c3cc(-c4ccc(OC)cc4)[nH]n3)CC2)cc1	3.1	i
Cc1ccc(OCC(=O)Nc2ccc(N3CCN(S(C)(=O)=O)CC3)cc2)cc1Cl	nt	i
CCOC(=O)C1CCN(c2c(C(=O)c3ccc(C)cc3)cnc3ccc(F)cc23)CC1	5.7	i
COc1ccccc1Nc1ccnc(N2CCC[C@H]2C(=O)N2CCC(Cc3ccccc3)CC2)n1	-1.3	nt
CN1CCOc2c(C(=O)NCc3cnn(C)c3)cc(-c3ccc([S+](C)(=O)[O-])cc3)cc21	-14.9	?
Cc1ccccc1-c1nccc2c(=O)cc(C3=CCOCC3)oc12	-13.5	?
COc1cccc(CCNC(=O)C2(c3ccc(Cl)cc3)CCOCC2)c1	22.3	nt
Cc1cc(C)c([S+](=O)([O-])c2nnn3c2nc(NCc2ccncc2)c2ccccc23)c(C)c1	7.4	?
COc1ccc(-c2ccc(C(=O)N3Cc4[nH]cnc4CC3C(=O)O)o2)cc1 (stereo not drawn)	-5.1	28.2µM*
COC(=O)c1ccc(COC[C@@H]2CN(C(C)C)S(=O)(=O)[C@H]2c2ccccc2)cc1	14.5	nt
Cc1cccc2[nH]c(CNC(=O)C3CCC(=O)N(CC4CCCCC4)C3)nc12 (stereo not drawn)	15.6	i
COc1cccc(/C=C(/C#N)C(=O)c2c[nH]c3cc(F)ccc23)c1	nt	i
COc1cccc(C(=O)N2CCCC(C(=O)N3CCC(N4CCOC4=O)CC3)C2)c1 (stereo not drawn)	17.2	nt
CCCOCCNC(=O)c1c(C)noc1-c1ccc2c(c1)OCO2	15.6	28.2µM*
CN(C)C(=O)c1cc(-c2ccccc2F)cc2c1OCCN2Cc1cccnc1	-18.5	i
COc1cccc(CCC(=O)NCCn2ccn3nc(-c4cccc(OC)c4)cc3c2=O)c1	-19.7	?
SMILES	IP6K1 inhibitor	KDM5B inh
COc1ccccc1-c1noc(CCC(=O)N2CCc3c(nc4cc(-c5ccccc5)[nH]n4c3=O)C2)n1	29.7	?
COCC(=O)N1CCN(Cc2nc(C(C)C)no2)CC1	nt	i
Cc1cccc(/C=C/C(=O)c2ccc(-c3ccccc3)cc2)c1	nt	i
O=C(CCc1ccccc1)N1CCC(c2nc(C3CCOCC3)no2)C1 (stereo not drawn)	1.7	?
Cc1ccc2c(COC(=O)CNS(=O)(=O)c3ccc(C)c(C)c3)cc(=O)oc2c1	nt	i
O=C(c1nc(-c2ccsc2)c2ccccn12)N1CCN(c2ncccn2)CC1	-3.9	25.1µM*
O=C(NC1CCCN(Cc2ccc(-c3cncnc3)cc2)C1)c1ccccc1Cl (stereo not drawn)	-0.3	nt
COc1cccc(CN2CC[C@@H](CO)N(C)c3nc(C)ccc3C2)c1	-1.4	35.5µM*
COCCNC(=O)Cc1c[nH]c2ncc(-c3ccc(OC)cc3)cc12	5.0	35.5µM*
CC(=O)N1CCN(C(=O)c2c[nH]c3ncccc23)CC1	9.8	i
Cc1cc(=O)n(CC(=O)Nc2ccc(C(C)C)cc2)c(N2CCc3ccccc3C2)n1	14.6	i
Cc1cn2nc(C(=O)NCc3ccc(F)cc3)cc2c(=O)[nH]1	-0.6	?
CO[C@@H]1COCC[C@H]1NC(=O)CCc1ccc(-c2ccc(Cl)cc2)[nH]1	-7.9	28.2µM*
CN1CCN(c2cc(-c3cncc(N)c3)nc(N)n2)CC1	15.1	20µM*
CC(=O)N1CCCC2(C1)Nc1cccnc1NC2=NCc1ccccc1 (stereo not drawn)	1.5	?
O=C(NCCc1cccnc1)c1ccc(-c2nnc3ccc(NC(=O)C4CCC4)cn23)cc1	0.9	?
O=C(/C=C/c1ccc(O)cc1)c1ccc(-c2ccccc2)cc1	nt	i
CCCCCCc1cc2c3c(c(=O)oc2cc1OCC(=O)OC(C)C)CCCC3	nt	i
CCc1c(C)cc(C(=O)N[C@@H]2[C@@H](Cc3ccccc3)[C@H]3OCC[C@@H]23)c(=O)n1C	10.6	28.2µM*
O=C(c1ccccc1Cl)N1CCC(C(=O)N2CCC(c3ccccc3)CC2)CC1	16.3	nt
COc1ccc(C(=O)Nc2ccc(-c3noc([C@@H]4CCCN4Cc4ccccc4C)n3)cn2)cc1	-4.9	31.6µM*
O=C(CNC(=O)c1cccc(-c2ccsc2)c1)NCc1cccc(C(F)(F)F)c1	10.8	nt
Cc1nn(Cc2ccc(F)cc2)c(C)c1NC(=O)Nc1ccc2c(c1)OCO2	nt	i
O=C(C1CCCCC1)N1Cc2[nH]cnc2C[C@H]1c1nc(-c2ccc3ccccc3c2)no1	2.2	31.6µM*
O=[S+]1([O-])NC2(CCN(Cc3cccs3)CC2)COc2ccccc21	15.6	?
SMILES	IP6K1 inhibitor	KDM5B inh
Fc1ccc(OCc2nnc3sc(COc4ccc(Cl)cc4)nn23)cc1	nt	i
COc1ccc(-c2cc(C(=O)NCc3ccnc(N)c3)c3c(c2)ncn3C)cc1	0.7	39.8µM*
Cc1cccc(NC(=O)Cn2c(N3CCc4ccccc4C3)nc(C)cc2=O)c1	10.1	?
COc1cc(Cl)ccc1-c1cccc(COc2cnc3c(ccn3CC(=O)O)c2)c1	-15.1	35.5µM*
Cc1ccc(C(=O)N2CCC(N3C(=O)c4c(c(C)nn4-c4ccccc4)C3C(C)C)C2)cc1 (stereo not drawn)	4.0	nt
CN(C)c1ccc(C(=C2C=CC(=[N+](C)C)C=C2)c2ccc(N(C)C)cc2)cc1	-57.6*	nt
COc1cccc(-c2nc3cnccn3c2NCCC(=O)N2CCCC(C)C2)c1 (stereo not drawn)	6.0	28.2µM*
COc1ccc(-c2ccc3nnc(CNC(=O)c4ccccc4F)n3n2)cc1	-3.7	28.2µM*
Cn1cnc(C(=O)N[C@@H]2CN(c3ncccn3)C[C@H]2CO)c1	1.3	28.2µM*
Cc1c(Cl)cccc1Nc1ncncc1-c1nc(-c2ccccc2)no1	-7.9	i
CC(Cl)C(=O)Nc1ccccc1C(C)C (stereo not drawn)	nt	i
CN1CCCC2(C1)CN(C)c1ccc(C(=O)NCc3cccs3)cc12 (stereo not drawn)	-4.8	35.5µM*
CN(C)Cc1cn2c(=O)n(C)cc(-c3cccc(OC(F)(F)F)c3)c2n1	-5.1	i
Cc1ccc(S(=O)(=O)c2nnn3c2nc(N2CCOCC2)c2ccccc23)cc1C	15.0	79.4µM*
O=C(NCc1nnc2ccc(-c3ccccc3)nn12)c1ccncc1	-4.9	28.2µM*
COc1ccc2[nH]c(=O)c(CCC(=O)NCCCN3CCCCC3C)cc2c1 (stereo not drawn)	30.3	28.2µM*
O=C(OCC(=O)N1CCc2ccccc21)c1ccccc1C(=O)c1ccc(Cl)c([N+](=O)[O-])c1	nt	i

From PubChem
